Sampled rows, rich in hits. Any-hit rate of the full collection: about 3.5%.
Pf apPOL inh: Pf-apPOL DNA polymerase inhibition. Recombinant Pf-apPOL, molecular beacon fluorescence, 1.5 h. inhibition, % at 10 µM. actives 0.25% (n = 210,000)
mHTT-CaM PPI inh: mHTT-calmodulin interaction abrogation. AlphaScreen His-mHTT/GST-CaM binding, luminescence. inhibition, % at 15 µM. actives 3.6% (n = 190,000). AID 1671202;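 further: 0% = both proteins with DMSO and 100% = one protein alone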
Starred values were filed as active, the others as inactive; i = inactive; · = no result given. No stated cut-off is given here; in the data, active means inhibition above about 50%; inactive means the rest.

SMILES	Pf apPOL inh	mHTT-CaM PPI inh
CCCn1c(C2CCN(C(=O)Nc3ccc(C)c(C)c3)C2)nc2cccnc21 (stereo unspecified)	-4	9
CNC(=O)N1CCCC(c2cccc(C(=O)N3CCN(c4cccc(C)c4C)CC3)c2)C1 (stereo unspecified)	-9	64*
COc1ccccc1CC(=O)N1CCCCC1	-3	-4
Cc1ccc(C2CC(c3ccccc3)=NN2C(=O)CN2CCOCC2)cc1 (stereo unspecified)	-6	36
O=C(Nc1cccn2c(C3CCC3)nnc12)c1ccccn1	-8	61*
CCN1CCN(C(=O)c2c(C)nn(-c3ccccc3Cl)c2C)CC1	-4	3
Cc1ccc(OCC(=O)Nc2ccc(F)cc2)cc1	2	-12
Cc1ccc(C2C3=C(Nc4ncnn42)c2ccccc2OC3c2cccc([N+](=O)[O-])c2)cc1 (stereo unspecified)	0	50*
Cc1ccccc1C1CCC2(CC1)CCN(CC[C@@H](O)c1ccccc1)C2=O (stereo partly specified)	-9	53*
CCN1CCCC1CNC(=O)Cn1c(C)cc2ccccc2c1=O (stereo unspecified)	-4	3
CC(=O)c1ccc(NC(=O)CN(C)S(=O)(=O)c2ccc3[nH]c4c(c3c2)CCCC4)cc1	-2	41
O=C(c1cccc(F)c1)c1coc2ccc(Cl)cc2c1=O	-11	26
CCOc1ccc(N2C(=O)CS/C2=C(\C(Cl)=C(Cl)Cl)[N+](=O)[O-])cc1	-10	57*
CC(C)CC1C(=O)N(Cc2cn(CCC3OCCCO3)nn2)CCS(=O)(=O)N1Cc1ccc(-c2ccncc2)cc1 (stereo unspecified)	-2	31
Cc1ccc(-c2ncc(C(=O)Nc3ccc(Cl)cc3)c(-c3ccncc3)n2)cc1	65*	27
COc1ccc(-c2n[nH]c(C)c2Oc2ccc(F)cc2)c(O)c1	-8	34
O=c1nc2s/c(=C\c3c(F)cccc3Cl)c(=O)n2nc1Cc1ccccc1	-2	13
CCOc1ccc(C2C3=C(CCCC3=O)NC3=C2C(=O)c2ccccc23)cc1 (stereo unspecified)	-4	74*
Cc1ccc(/C(N)=N/OC(=O)COc2cc(C)c(Cl)c(C)c2)cc1	-9	i
N#Cc1ccccc1N=Cc1cc2c(cc1[N+](=O)[O-])OCO2	-2	19
COc1ccc(-c2ccc(C(=O)N3CCCCC3)s2)c(OC)c1OC	-8	0
CCOC(=O)C(C)Sc1ncnc2c1cnn2-c1cccc(Cl)c1 (stereo unspecified)	2	-7
O=C(Nc1ccc(-c2cn3ccsc3n2)cc1)c1cc(=O)c2ccccc2o1	5	-8
O=[N+]([O-])c1cccc2ccc(Nc3ccccn3)nc12	3	14
O=c1n(-c2ccccc2)c(=O)n2n1C1C=CC2C1	4	·
SMILES	Pf apPOL inh	mHTT-CaM PPI inh
Cc1nc2c(C(=O)NCCc3ccc(Cl)cc3)cnn2c(C)c1Cc1ccc(F)cc1	-8	80*
CC(=O)Nc1c2c(nn1-c1cccc(C)c1C)CSC2	-9	41
O=c1[nH]c2cc(Cl)c(Cl)cc2nc1CN1CCN(c2ccccc2)CC1	6	52*
OCCN(Cc1ccccc1)CC(O)COc1cccc2ccccc12 (stereo unspecified)	-11	12
Cc1cc(C)cc(NC(=O)N2CCCC2c2cc(C)no2)c1 (stereo unspecified)	-3	-3
Cc1cccc(C(=O)N2CCc3nc[nH]c3C2)c1	-7	7
Clc1cccc(-c2cc3ccccn3c2)c1	5	63*
O=C(NCCc1csc(C2CCCN(C(=O)C3CC3)C2)n1)C1CCC1 (stereo unspecified)	1	4
CCOc1ccc(NC(=O)c2cccnc2)c([N+](=O)[O-])c1	1	0
O=C(NC1CC1)c1cccc(OCC2CCCN(C(=O)Cc3ccccc3Cl)C2)c1 (stereo unspecified)	-3	4
CCOc1nc(NCCN2CCOCC2)nc(Nc2ccc(I)cc2)n1	6	57*
CC[C@@H]1C(c2cccc(C)c2)=NN(c2ccccc2)[C@H]1C(=O)N1CCOC1=O	-4	-22
CCOc1ccccc1N1CCN(Cc2cc3c(cc2[N+](=O)[O-])OCO3)CC1	-2	51*
C=CCSc1nnc2c(n1)OC(/C=C/c1ccco1)Nc1ccc(Br)cc1-2 (stereo unspecified)	1	87*
Fc1ccc(NCc2ccc3c(c2)OCCO3)cc1F	2	-14
Cn1ncc([N+](=O)[O-])c1C(=O)NNC(=S)NC1CCCC1	·	-2
Oc1c(C(Nc2cccc(Cl)c2)c2ccncc2)ccc2cccnc12 (stereo unspecified)	-10	100*
CCCCN(C)CCNC(=O)c1ccc(CS(=O)(=O)Cc2ccc(Cl)cc2)o1	-14	4
Cc1ccc(S(=O)(=O)N2CCN(S(=O)(=O)c3ccc(C)cc3)C2C)cc1	-2	-1
N#CC1=CN(c2ccc(F)c(Cl)c2)c2cc(Cl)ccc2S1(=O)=O	-2	-5
CC1(C)CC(=O)C2=C(C1)N=C1c3ccccc3C(=O)C1C2c1ccc2c(c1)OCO2 (stereo unspecified)	-3	49
CCOCc1ccc(O)c2ncccc12	-4	100*
CCCOc1ccccc1/C=C1\C(=O)Nc2ccc(Br)cc21	5	97*
CC(C)(C)c1cc(CCC(=O)NNC(=O)c2ccco2)cc(C(C)(C)C)c1O	1	7
CC(=O)c1cc(C#N)c(SCC(=O)c2ccc(O)c(O)c2)nc1C	10	88*
